Over roughly 4,500 sequences, “log2 normalized fluorescence” has its median near -0.34; the highest 2% begin near 3.3. Many of the other results were omitted from the sample, so the highest values are more common in it than they were.
Biological target: MAX:MAX (p21) (human, UniProt P61244-2 1-151)
Assay: protein-binding microarray (anti-MAX antibody); PBM: 15 mM Tris-HCl pH 7.5, 100 mM KCl, 0.075% NP40, 7.5 mM beta-mercaptoethanol, 375 ng/ul BSA, 8 ng/ul poly(dA-dT):(dA-dT), 550 ng complex, 60 min, room tempe; high values mean tight binding
Details: protein: recombinant; tags: 6xHis; chain copies: 2; label: 3' end of printed strand (linker) attached to glass slide; dsDNA, one strand shown
Method in brief: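 Binding is reported as log2 normalized fluorescence. Recombinant His-tagged human MYC:MAX or MAX:MAX dimers expressed in E. coli (550 ng) were incubated with a custom Agilent glass array for 60 min at room temperature in Tris-KCl buffer, pH 7.5, containing NP40, BSA and poly(dA-dT) competitor. The array carried ~5000 unique 12-nt sequences, each spotted in triplicate and made double-stranded by primer extension, and bound protein was detected with anti-MAX and secondary antibodies and scanned at 543 nm.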

Sequence of MAX:MAX (p21) (P61244 other isoform, or with tags, fused parts or gaps): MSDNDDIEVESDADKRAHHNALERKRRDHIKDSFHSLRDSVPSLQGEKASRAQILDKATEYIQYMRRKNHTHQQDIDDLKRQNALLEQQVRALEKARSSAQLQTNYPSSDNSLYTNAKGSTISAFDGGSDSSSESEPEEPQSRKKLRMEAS

Row | Sequence | binding signal
1 | CCGGCTGACACGTGCTTTTAATAGCTAAGATTACTATATCGACG | 3.34 log2 normalized fluorescence
2 | CCGGCTGACACGTGCACTTAATAGCTAAGATTACTATATCGACG | 3.13 log2 normalized fluorescence
3 | CCGGCTTACACGTGGTGTTAATAGCTAAGATTACTATATCGACG | 3.07 log2 normalized fluorescence
4 | CCGGCCCTCACGTGGTATTAATAGCTAAGATTACTATATCGACG | 3.26 log2 normalized fluorescence
5 | CCGGCTGACCCGTGGTATTAATAGCTAAGATTACTATATCGACG | 2.38 log2 normalized fluorescence
6 | CCGGCTGACACGTGCCATTAATAGCTAAGATTACTATATCGACG | 3 log2 normalized fluorescence
7 | CCGGCTGACACGAGGTATTAATAGCTAAGATTACTATATCGACG | 3.08 log2 normalized fluorescence
8 | CCGGCTCACACGCGGTTTTAATAGCTAAGATTACTATATCGACG | 3.17 log2 normalized fluorescence
9 | CCGGCTGATCGCACGTATTAATAGCTAAGATTACTATATCGACG | 0.308 log2 normalized fluorescence
10 | CCGGCTGACACGTTGTTTTAATAGCTAAGATTACTATATCGACG | 3.22 log2 normalized fluorescence
11 | CCGGCTGATTCACGGTATTAATAGCTAAGATTACTATATCGACG | 0.000807 log2 normalized fluorescence
12 | CCGGCTGACACGTCGAATTAATAGCTAAGATTACTATATCGACG | 1.45 log2 normalized fluorescence
13 | CCGGCCTTCACGTGGTATTAATAGCTAAGATTACTATATCGACG | 3.1 log2 normalized fluorescence
14 | CCGGCTGACACGTCGTTTTAATAGCTAAGATTACTATATCGACG | 1.92 log2 normalized fluorescence
15 | CCGGCTGAAGCGGGGTATTAATAGCTAAGATTACTATATCGACG | 0.358 log2 normalized fluorescence
16 | CCGGCTGATGCTGAGTATTAATAGCTAAGATTACTATATCGACG | 0.00915 log2 normalized fluorescence
17 | CCGGCTGCCACGTGGTATTAATAGCTAAGATTACTATATCGACG | 3.42 log2 normalized fluorescence
18 | CCGGCTAACACGTCGTATTAATAGCTAAGATTACTATATCGACG | 2.38 log2 normalized fluorescence
19 | CCGGCAGACACTTAGTATTAATAGCTAAGATTACTATATCGACG | 0.466 log2 normalized fluorescence
20 | CCGGCTATCACGTGGGATTAATAGCTAAGATTACTATATCGACG | 3.05 log2 normalized fluorescence
21 | CCGGCTGTCACGTGGAATTAATAGCTAAGATTACTATATCGACG | 3.19 log2 normalized fluorescence
22 | CCGGCTGAAGGCAAGTATTAATAGCTAAGATTACTATATCGACG | -0.39 log2 normalized fluorescence
23 | CCGGCTGAATGTCTGTATTAATAGCTAAGATTACTATATCGACG | 0.29 log2 normalized fluorescence
24 | CCGGCTGACACACGTTATTAATAGCTAAGATTACTATATCGACG | 2.37 log2 normalized fluorescence
25 | CCGGCTGAGATCACGTATTAATAGCTAAGATTACTATATCGACG | 0.425 log2 normalized fluorescence
26 | CCGGCTGATGGTCTGTATTAATAGCTAAGATTACTATATCGACG | 0.348 log2 normalized fluorescence
27 | CCGGCTGACACGTAGCATTAATAGCTAAGATTACTATATCGACG | 1.7 log2 normalized fluorescence

Row | Sequence | binding signal
28 | CCGGCTGATTGCGAGTATTAATAGCTAAGATTACTATATCGACG | -0.512 log2 normalized fluorescence
29 | CCGGCTGATACCTGGTGTTAATAGCTAAGATTACTATATCGACG | -0.298 log2 normalized fluorescence
30 | CCGGCCCGCACGTGGTATTAATAGCTAAGATTACTATATCGACG | 3.03 log2 normalized fluorescence
31 | CCGGCCGACACGTGTTATTAATAGCTAAGATTACTATATCGACG | 3.4 log2 normalized fluorescence
32 | CCGGCACTCACGTGGTATTAATAGCTAAGATTACTATATCGACG | 3.13 log2 normalized fluorescence
33 | CCGGCTGATCGTCAGTATTAATAGCTAAGATTACTATATCGACG | -0.695 log2 normalized fluorescence
34 | CCGGCATCCACGTGGTATTAATAGCTAAGATTACTATATCGACG | 3.28 log2 normalized fluorescence
35 | CCGGCTTGCACTTGGTATTAATAGCTAAGATTACTATATCGACG | 0.423 log2 normalized fluorescence
36 | CCGGCTGCCACGAGGAATTAATAGCTAAGATTACTATATCGACG | 3.34 log2 normalized fluorescence
37 | CCGGCATTCACGTGGTATTAATAGCTAAGATTACTATATCGACG | 3.26 log2 normalized fluorescence
38 | CCGGCTCCCACCTGGTATTAATAGCTAAGATTACTATATCGACG | 2.61 log2 normalized fluorescence
39 | CCGGCTTGCACGTGGTTTTAATAGCTAAGATTACTATATCGACG | 3.23 log2 normalized fluorescence
40 | CCGGCCAACACGTTGTATTAATAGCTAAGATTACTATATCGACG | 3.07 log2 normalized fluorescence
41 | CCGGCTGACCGCGAGTATTAATAGCTAAGATTACTATATCGACG | 1.06 log2 normalized fluorescence
42 | CCGGCTGGCACGAGGTTTTAATAGCTAAGATTACTATATCGACG | 3.28 log2 normalized fluorescence
43 | CCGGCTGACACGTGGAATTAATAGCTAAGATTACTATATCGACG | 3.16 log2 normalized fluorescence
44 | CCGGCCGACACGTGGAATTAATAGCTAAGATTACTATATCGACG | 3.32 log2 normalized fluorescence
45 | CCGGCTGAACGCAAGTATTAATAGCTAAGATTACTATATCGACG | 0.234 log2 normalized fluorescence
46 | CCGGCTAATACGTGGTATTAATAGCTAAGATTACTATATCGACG | 1.49 log2 normalized fluorescence
47 | CCGGCGAACATGTGGTATTAATAGCTAAGATTACTATATCGACG | 3.2 log2 normalized fluorescence
48 | CCGGCTGACACGTGCGATTAATAGCTAAGATTACTATATCGACG | 3.02 log2 normalized fluorescence
49 | CCGGCTGACCTGTGGTATTAATAGCTAAGATTACTATATCGACG | 0.594 log2 normalized fluorescence
50 | CCGGCTTATACGTGATATTAATAGCTAAGATTACTATATCGACG | 0.467 log2 normalized fluorescence
51 | CCGGCGTACACGTGGTCTTAATAGCTAAGATTACTATATCGACG | 3.35 log2 normalized fluorescence
52 | CCGGCTGCCATGTGGGATTAATAGCTAAGATTACTATATCGACG | 3.34 log2 normalized fluorescence
53 | CCGGCCTCCACGTGGTATTAATAGCTAAGATTACTATATCGACG | 2.94 log2 normalized fluorescence
